Results taken from PubChem BioAssay (EPA / NIEHS).
“And” between values parts separate entries of the source, which are not always exact repeats. Equal entries are not always repeated. Inconclusive results are not listed. The source made the active and inactive calls. The calls were made as follows, unless noted: active = hit-call score of the fitted dose curve at least 0.9, where 1 is the maximum; inconclusive = response in the unintended direction; inactive = score below 0.9.

How the values were obtained:
[1] = BSK_3C_Proliferation: Cell Proliferation Assessment in the BioMAP Diversity Plus: 3C Assay (AID 2283006; active = hit-call score of the fitted dose curve at least 0.9, where 1 is the maximum; inactive = score below 0.9;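 as to AC50: potency may reflect either rise or fall in cell number versus DMSO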); details: primary human endothelial cells (HUVEC)
Procedure, shortened: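 Subconfluent HUVEC (3C system) cultured with chemical; relative cell number read at 48 h by sulforhodamine B total-protein staining (0.1% SRB after 10% TCA fixation, 560 nm). Bidirectional fit relative to DMSO.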

[2] = target: Peroxisome proliferator-activated receptor gamma (Homo sapiens) (UniProt P37231); assay: ATG_PPARg_TRANS: Attagene TRANS-FACTORIAL HepG2 Assay for human Peroxisome Proliferator-activated Receptor-gamma (PPARg) (AID 2283007)
Chain of Peroxisome proliferator-activated receptor gamma (Homo sapiens) (P37231 whole entry, looked up, the tested form may be a part): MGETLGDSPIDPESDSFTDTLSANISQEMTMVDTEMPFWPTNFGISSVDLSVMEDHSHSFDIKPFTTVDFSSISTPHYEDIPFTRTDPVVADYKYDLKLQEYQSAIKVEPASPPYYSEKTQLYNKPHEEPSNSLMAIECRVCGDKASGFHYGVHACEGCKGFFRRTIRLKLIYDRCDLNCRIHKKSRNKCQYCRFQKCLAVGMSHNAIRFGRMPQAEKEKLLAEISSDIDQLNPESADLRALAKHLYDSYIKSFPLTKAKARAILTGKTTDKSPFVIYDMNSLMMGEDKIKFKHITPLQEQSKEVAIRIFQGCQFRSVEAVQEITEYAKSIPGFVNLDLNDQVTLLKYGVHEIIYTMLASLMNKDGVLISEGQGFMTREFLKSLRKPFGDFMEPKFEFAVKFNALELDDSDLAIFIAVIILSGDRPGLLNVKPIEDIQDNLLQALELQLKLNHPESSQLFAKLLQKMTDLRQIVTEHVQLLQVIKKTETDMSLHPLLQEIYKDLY
Procedure, shortened: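 Gain-of-signal endpoint relative to DMSO, derived from reporter mRNA levels quantified by RT-PCR and capillary electrophoresis. Cells were HepG2 transiently expressing a chimeric NR-Gal4 construct with GAL4-UAS reporters, exposed to chemicals for 24 h.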

[3] = target: Nuclear receptor subfamily 1 group I member 2 (Homo sapiens) (UniProt O75469); assay: ATG_PXR_TRANS: Attagene TRANS-FACTORIAL HepG2 Assay for human Pregnane X Receptor (PXR) (AID 2283008)
Chain of Nuclear receptor subfamily 1 group I member 2 (Homo sapiens) (O75469 whole entry, looked up, the tested form may be a part): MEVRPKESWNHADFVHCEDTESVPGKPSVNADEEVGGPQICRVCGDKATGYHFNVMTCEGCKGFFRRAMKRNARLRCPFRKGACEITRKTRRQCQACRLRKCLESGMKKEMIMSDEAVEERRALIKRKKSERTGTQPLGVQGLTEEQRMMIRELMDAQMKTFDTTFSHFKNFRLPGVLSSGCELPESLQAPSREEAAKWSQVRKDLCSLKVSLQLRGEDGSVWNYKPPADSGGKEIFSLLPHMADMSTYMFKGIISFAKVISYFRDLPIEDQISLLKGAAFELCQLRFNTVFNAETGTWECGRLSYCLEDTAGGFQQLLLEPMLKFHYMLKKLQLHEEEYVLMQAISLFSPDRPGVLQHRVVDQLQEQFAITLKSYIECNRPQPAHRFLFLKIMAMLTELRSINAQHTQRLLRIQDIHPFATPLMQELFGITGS
Procedure, shortened: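 HepG2 cells transiently transfected with GAL4-UAS reporter units and PXR-Gal4 chimera, exposed 24 h. Reporter mRNA quantified by RT-PCR, fluorescent labelling, HpaI digestion and capillary electrophoresis; gain of signal vs DMSO.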

[4] = target: human RAR-related Orphan Receptor beta (RORb), RORB (gene 6096) (UniProt Q92753); assay: ATG_RORb_TRANS: Attagene TRANS-FACTORIAL HepG2 Assay for human RAR-related Orphan Receptor beta (RORb) (AID 2283010)
Chain of human RAR-related Orphan Receptor beta (RORb), RORB (gene 6096) (Q92753 whole entry, looked up, the tested form may be a part): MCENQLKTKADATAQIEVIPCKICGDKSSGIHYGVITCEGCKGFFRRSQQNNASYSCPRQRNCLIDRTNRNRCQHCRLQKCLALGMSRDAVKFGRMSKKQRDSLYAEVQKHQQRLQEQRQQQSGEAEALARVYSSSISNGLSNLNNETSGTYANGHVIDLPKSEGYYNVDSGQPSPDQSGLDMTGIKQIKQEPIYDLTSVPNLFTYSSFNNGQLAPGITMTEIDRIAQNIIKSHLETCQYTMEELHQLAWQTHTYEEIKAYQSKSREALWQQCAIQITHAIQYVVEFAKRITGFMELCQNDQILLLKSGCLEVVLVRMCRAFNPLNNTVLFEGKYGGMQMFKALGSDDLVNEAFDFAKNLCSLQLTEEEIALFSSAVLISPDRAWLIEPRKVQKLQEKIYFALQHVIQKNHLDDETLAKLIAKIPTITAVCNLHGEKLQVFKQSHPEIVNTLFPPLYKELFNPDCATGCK
Procedure, shortened: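 HepG2 cells transiently transfected with GAL4-UAS reporter units expressing chimeric NR-Gal4 protein; reporter mRNA measured 24 h after dosing by RT-PCR, 6-FAM labelling and capillary electrophoresis. Gain-of-signal fitted relative to DMSO baseline.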

[5] = read-out: E-selectin (Homo sapiens) (UniProt P16581); assay: BSK_3C_Eselectin: BioMAP Diversity Plus: 3C Assay for Eselectin Biomarker Activity (AID 2283015; active = hit-call score of the fitted dose curve at least 0.9, where 1 is the maximum; inactive = score below 0.9); details: primary human endothelial cells (HUVEC); actives raise or lower the signal
Procedure, shortened: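 Endpoint derived by bidirectional fitting against DMSO vehicle; signal is ELISA-detected E-selectin from primary HUVEC at 24 h post-dosing, with parallel SRB staining (0.1% SRB, 560 nm) flagging cytotoxicity.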

[6] = target: Retinoic acid receptor RXR-alpha (Homo sapiens) (UniProt P19793); assay: ATG_RXRa_TRANS: Attagene TRANS-FACTORIAL HepG2 Assay for human Retinoid X Receptor alpha (RXRa) (AID 2283012)
Chain of Retinoic acid receptor RXR-alpha (Homo sapiens) (P19793 whole entry, looked up, the tested form may be a part): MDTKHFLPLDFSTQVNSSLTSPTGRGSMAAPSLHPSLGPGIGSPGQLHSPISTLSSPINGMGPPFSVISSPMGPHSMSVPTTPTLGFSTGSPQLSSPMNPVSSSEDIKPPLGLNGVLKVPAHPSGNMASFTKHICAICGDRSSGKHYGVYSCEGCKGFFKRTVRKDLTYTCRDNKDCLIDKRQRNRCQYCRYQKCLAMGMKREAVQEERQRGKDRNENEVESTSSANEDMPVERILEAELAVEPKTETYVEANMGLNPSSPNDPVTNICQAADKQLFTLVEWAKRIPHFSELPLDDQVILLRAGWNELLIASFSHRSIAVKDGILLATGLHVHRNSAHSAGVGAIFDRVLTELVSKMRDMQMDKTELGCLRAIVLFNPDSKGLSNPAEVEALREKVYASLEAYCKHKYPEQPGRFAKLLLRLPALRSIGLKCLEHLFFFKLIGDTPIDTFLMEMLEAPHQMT
Procedure, shortened: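 HepG2 cells transiently transfected with GAL4-UAS reporter units and chimeric RXRa-Gal4 protein, treated 24 h. Reporter mRNA measured by RT-PCR, fluorescent labelling, HpaI digestion and capillary electrophoresis. Induction fitted against DMSO.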

[7] = target: human Retinoid X Receptor beta (RXRb), RXRB (gene 6257) (UniProt P28702); assay: ATG_RXRb_TRANS: Attagene TRANS-FACTORIAL HepG2 Assay for human Retinoid X Receptor beta (RXRb) (AID 2283013)
Chain of human Retinoid X Receptor beta (RXRb), RXRB (gene 6257) (P28702 whole entry, looked up, the tested form may be a part): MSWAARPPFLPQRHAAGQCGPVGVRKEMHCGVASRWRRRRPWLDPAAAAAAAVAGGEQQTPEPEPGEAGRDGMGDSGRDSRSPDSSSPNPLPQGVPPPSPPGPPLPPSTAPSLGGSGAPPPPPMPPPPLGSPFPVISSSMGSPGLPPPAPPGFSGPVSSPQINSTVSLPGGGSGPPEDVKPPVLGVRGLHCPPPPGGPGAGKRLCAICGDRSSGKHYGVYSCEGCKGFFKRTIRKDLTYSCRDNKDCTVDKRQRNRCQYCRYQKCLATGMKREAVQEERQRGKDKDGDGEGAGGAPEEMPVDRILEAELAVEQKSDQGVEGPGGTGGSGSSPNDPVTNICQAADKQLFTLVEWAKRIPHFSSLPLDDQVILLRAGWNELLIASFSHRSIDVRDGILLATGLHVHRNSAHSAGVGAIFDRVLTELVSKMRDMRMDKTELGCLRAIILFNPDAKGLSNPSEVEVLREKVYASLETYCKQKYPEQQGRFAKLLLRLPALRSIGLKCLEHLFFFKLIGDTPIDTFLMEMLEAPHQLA
Procedure, shortened: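 HepG2 cells were transiently transfected with multiplexed GAL4-UAS reporters and a chimeric RXRb-Gal4 construct, then exposed for 24 h. Reporter mRNA was quantified by RT-PCR, FAM labeling, HpaI digestion and capillary electrophoresis; gain of signal was scored against DMSO.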

[8] = target: human Retinoic Acid Receptor gamma (RARg), RARG (gene 5916) (UniProt P13631); assay: ATG_RARg_TRANS: Attagene TRANS-FACTORIAL HepG2 Assay for human Retinoic Acid Receptor gamma (RARg) (AID 2283009);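 as to AC50: AC50 is for reporter induction above DMSO meaning RARg activation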
Chain of human Retinoic Acid Receptor gamma (RARg), RARG (gene 5916) (P13631 whole entry, looked up, the tested form may be a part): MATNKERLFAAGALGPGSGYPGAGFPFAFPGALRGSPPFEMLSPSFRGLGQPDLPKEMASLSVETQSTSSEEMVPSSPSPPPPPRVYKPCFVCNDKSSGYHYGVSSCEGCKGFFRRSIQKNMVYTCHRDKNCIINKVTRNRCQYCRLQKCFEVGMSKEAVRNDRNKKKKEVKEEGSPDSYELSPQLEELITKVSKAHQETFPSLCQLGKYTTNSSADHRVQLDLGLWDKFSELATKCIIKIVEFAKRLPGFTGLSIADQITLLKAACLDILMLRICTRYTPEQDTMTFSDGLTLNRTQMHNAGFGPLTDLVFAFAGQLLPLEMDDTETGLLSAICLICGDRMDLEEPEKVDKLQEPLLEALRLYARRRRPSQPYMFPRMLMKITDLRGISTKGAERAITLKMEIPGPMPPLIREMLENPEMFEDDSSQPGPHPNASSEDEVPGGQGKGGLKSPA
Procedure, shortened: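 HepG2 transiently transfected with GAL4-UAS reporter units and chimeric NR-Gal4 constructs; 24 h compound exposure. Reporter mRNA quantified by RT-PCR, FAM labeling, HpaI digestion and capillary electrophoresis; gain-of-signal versus DMSO.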

[9] = target: human Thyroid Receptor alpha (THRa1), THRA (gene 7067) (UniProt P10827); assay: ATG_THRa1_TRANS: Attagene TRANS-FACTORIAL HepG2 Assay for human Thyroid Receptor alpha (THRa1) (AID 2283014)
Chain of human Thyroid Receptor alpha (THRa1), THRA (gene 7067) (P10827 whole entry, looked up, the tested form may be a part): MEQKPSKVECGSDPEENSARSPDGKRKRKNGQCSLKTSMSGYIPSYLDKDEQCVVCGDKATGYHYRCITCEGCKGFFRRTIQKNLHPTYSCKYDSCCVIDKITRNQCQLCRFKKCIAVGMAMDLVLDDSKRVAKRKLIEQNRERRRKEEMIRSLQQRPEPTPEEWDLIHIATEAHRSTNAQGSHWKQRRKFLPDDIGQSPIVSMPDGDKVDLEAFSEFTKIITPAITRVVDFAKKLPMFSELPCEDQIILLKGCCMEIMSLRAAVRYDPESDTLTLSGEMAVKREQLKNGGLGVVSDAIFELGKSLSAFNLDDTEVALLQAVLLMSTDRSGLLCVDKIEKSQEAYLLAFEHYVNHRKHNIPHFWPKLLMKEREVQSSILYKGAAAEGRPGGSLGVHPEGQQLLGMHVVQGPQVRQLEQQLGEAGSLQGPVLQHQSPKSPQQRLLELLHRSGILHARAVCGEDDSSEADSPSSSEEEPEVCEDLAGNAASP
Procedure, shortened: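 Measured here is mRNA from a GAL4-UAS reporter in transfected HepG2 cells carrying a Gal4-fused receptor, 24 h post-dose. DMSO served as negative control and baseline.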

[10] = target: human RAR-related Orphan Receptor gamma (RORg), RORC (gene 6097) (UniProt P51449); assay: ATG_RORg_TRANS: Attagene TRANS-FACTORIAL HepG2 Assay for human RAR-related Orphan Receptor gamma (RORg) (AID 2283011)
Chain of human RAR-related Orphan Receptor gamma (RORg), RORC (gene 6097) (P51449 whole entry, looked up, the tested form may be a part): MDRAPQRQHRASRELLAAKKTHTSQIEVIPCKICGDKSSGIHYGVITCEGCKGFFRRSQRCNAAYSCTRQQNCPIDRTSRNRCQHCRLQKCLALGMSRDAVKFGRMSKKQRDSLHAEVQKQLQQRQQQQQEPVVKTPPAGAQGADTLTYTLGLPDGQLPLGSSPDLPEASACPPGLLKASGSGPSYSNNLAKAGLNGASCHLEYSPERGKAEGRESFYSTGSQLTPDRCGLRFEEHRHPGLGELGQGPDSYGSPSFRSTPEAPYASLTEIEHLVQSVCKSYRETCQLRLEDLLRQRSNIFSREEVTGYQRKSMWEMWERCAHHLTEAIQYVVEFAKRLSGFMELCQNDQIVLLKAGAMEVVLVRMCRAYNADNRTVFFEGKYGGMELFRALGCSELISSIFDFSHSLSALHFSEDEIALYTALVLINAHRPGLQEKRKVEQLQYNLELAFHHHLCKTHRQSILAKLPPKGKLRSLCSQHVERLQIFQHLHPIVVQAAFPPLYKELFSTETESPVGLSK
Procedure, shortened: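 Chimeric RORg-Gal4 transactivation in transfected HepG2; 24 h exposure; RT-PCR/capillary electrophoresis readout of reporter mRNA, DMSO baseline.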

Measured: AC50

Chain of E-selectin (Homo sapiens) (P16581 whole entry, looked up): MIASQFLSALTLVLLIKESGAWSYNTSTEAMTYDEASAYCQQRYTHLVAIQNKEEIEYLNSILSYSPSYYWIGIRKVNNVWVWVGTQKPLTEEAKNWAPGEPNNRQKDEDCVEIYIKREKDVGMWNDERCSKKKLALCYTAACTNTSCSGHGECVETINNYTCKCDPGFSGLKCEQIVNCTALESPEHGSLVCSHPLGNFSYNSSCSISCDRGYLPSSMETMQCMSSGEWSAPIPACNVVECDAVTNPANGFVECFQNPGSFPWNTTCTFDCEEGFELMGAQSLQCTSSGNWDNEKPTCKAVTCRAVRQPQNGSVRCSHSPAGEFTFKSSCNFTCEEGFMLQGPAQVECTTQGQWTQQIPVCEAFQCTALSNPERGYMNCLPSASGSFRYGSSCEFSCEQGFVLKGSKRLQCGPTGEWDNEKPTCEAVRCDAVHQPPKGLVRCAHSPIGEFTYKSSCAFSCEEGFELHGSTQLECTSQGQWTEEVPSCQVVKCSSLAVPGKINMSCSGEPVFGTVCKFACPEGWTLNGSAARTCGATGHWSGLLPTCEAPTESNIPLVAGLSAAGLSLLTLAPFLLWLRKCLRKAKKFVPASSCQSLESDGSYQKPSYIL

CC(C)=CCCC(C)CCO (centres undefined)
inactive: [1] | [3] | [4] | [5]
active: [2] 42.6 µM

O=C(CCCCCCCCc1cccnc1)N1CCC(C=C(c2ccccc2)c2ccccc2)CC1
active: [1] 5.66 µM | [2] 1.41 µM | [3] 1.08 µM | [5] 19.4 µM
inactive: [6] | [7]

Oc1ccc2c(c1)-c1ccccc1C2
active: [1] 15.4 µM | [7] 26.2 µM
not listed: [4] | [10]
inactive: all other assays above

CCNc1ccccc1
not listed: [4] | [6]
inactive: all other assays above

CCOC(=O)c1ccc(C2CCC(NC[C@H](O)COc3ccc(O)c(NS(C)(=O)=O)c3)CC2)cc1 (some centres undefined)
active: [1] 28.1 µM | [3] 33 µM | [6] 54.3 µM
inactive: [2] | [8] | [5]

O=C1OC(=O)C2C3C=CC(C3)C12 (centres undefined)
inactive: [1] | [2] | [3] | [6] | [7] | [5]

Cn1cnc([N+](=O)[O-])c1Sc1ncnc2nc[nH]c12
inactive: [4] | [6] | [7] | [5]
active: [1] 6.59 µM and 2.94 µM and 9.77 µM | [2] 39.9 µM | [8] 26.1 µM | [9] 27.2 µM

CC[C@H]1CC[C@H](NCc2cc3c(cc2OC)[C@H]2C[C@H]2C(=O)N3C)[C@H](c2ccccc2)N1
active: [1] 28.6 µM
not listed: [3] | [4] | [9]
inactive: all other assays above

CC(C)(O)c1coc(S(=O)(=O)NC(=O)Nc2c3c(cc4c2CCC4)CCC3)c1
active: [2] 44.9 µM | [3] 19.3 µM
not listed: [6]
inactive: all other assays above

CCOC(=O)COc1ccc2c(c1)CC(NCC(O)c1cccc(Cl)c1)CC2 (centres undefined)
active: [1] 15.3 µM | [2] 21.7 µM | [5] 31.4 µM
not listed: [3] | [6]
inactive: all other assays above

CCC(C)(C)C(=O)O[C@H]1C[C@@H](C)C=C2C=C[C@H](C)[C@H](CC[C@@H]3C[C@@H](O)CC(=O)O3)[C@H]21
inactive: [2] | [8] | [10] | [6]
active: [1] 4.32 µM | [5] 30.2 µM

O=C(O)c1cccc(N(Cc2cccnc2)c2ccc(OC(F)F)c(OC(F)F)c2)c1
active: [2] 6.66 µM | [3] 11.1 µM
inactive: [1] | [8] | [6] | [5]

Cc1ccc(C)c(O)c1
inactive: [1] | [2] | [8] | [4] | [5]

O=C(OC[C@H]1O[C@@H](OC(=O)c2cc(O)c(O)c(OC(=O)c3cc(O)c(O)c(O)c3)c2)[C@H](OC(=O)c2cc(O)c(O)c(OC(=O)c3cc(O)c(O)c(O)c3)c2)[C@@H](OC(=O)c2cc(O)c(O)c(OC(=O)c3cc(O)c(O)c(O)c3)c2)[C@@H]1OC(=O)c1cc(O)c(O)c(OC(=O)c2cc(O)c(O)c(O)c2)c1)c1cc(O)c(O)c(OC(=O)c2cc(O)c(O)c(O)c2)c1
active: [1] 9.47 µM
inactive: all other assays above

CN(C)c1ccc(Cc2ccc(N(C)C)cc2)cc1
inactive: [3] | [8] | [6] | [9] | [5]
active: [1] 13.4 µM | [2] 23.1 µM

CCN(C(=O)c1cc(C)cc(OC[C@H](C)Nc2ccncc2)c1)C(C)C
inactive: [1] | [2] | [8] | [4] | [6] | [5]

CCc1cc(SCc2sc(-c3ccc(C(F)(F)F)cc3)nc2CN2CCN(c3ccc(OC)cc3)CC2)ccc1OCC(=O)O
active: [1] 9.19 µM | [2] 0.0352 µM | [3] 4.69 µM | [5] 15.2 µM
inactive: [8] | [4] | [10] | [6]

CCn1nc(Cc2ccccc2)cc1C1CCN(C[C@H]2C[C@H](N(C)[C@@H](C(=O)O)C(C)C)C[C@@H]2c2cccc(F)c2)CC1
inactive: [1] | [2] | [3] | [5]

CCCCCCc1ccc(O)cc1O
inactive: [3]
active: [1] 30.2 µM | [2] 31.2 µM | [7] 24.2 µM | [5] 30.8 µM

CC(C)CCO
not listed: [4]
inactive: all other assays above

O=C(NS(=O)(=O)/C=C/c1ccccc1)c1ccc(F)cc1Cl
active: [1] 6.4 µM | [2] 22.3 µM | [3] 16.2 µM
not listed: [8] | [10]
inactive: all other assays above

O=P(OC(CCl)CCl)(OC(CCl)CCl)OC(CCl)CCl
inactive: [2] | [8] | [9] | [5]
active: [1] 10.6 µM | [3] 0.377 µM | [7] 26 µM

O=c1[nH]c2ccc(S(=O)CCN3CCC(Cc4ccc(F)cc4)CC3)cc2o1 (centres undefined)
active: [2] 7.65 µM | [3] 6.22 µM
inactive: [1] | [8] | [6] | [5]

COCCOCCOCCOC
not listed: [4] | [10]
inactive: all other assays above

CC(=O)c1ccc2c(c1)[C@H](NC(=O)c1ccc(F)cc1)[C@@H](O)C(C)(C)O2
inactive: [1] | [2] | [8] | [4] | [10] | [5]

C1N2CN3CN1CN(C2)C3
not listed: [4] | [8] | [10]
inactive: all other assays above

O=C(O)CCN(C1(C(=O)NO)CCCC1)S(=O)(=O)c1ccc(Oc2ccc(F)cc2)cc1
not listed: [3] | [10]
inactive: all other assays above

Cc1c(-c2cccnc2)c2ccccc2n1CCCCC(=O)O
inactive: [8] | [10] | [7] | [5]
active: [1] 17.4 µM | [2] 22.4 µM

COC(=O)c1c(Cl)c(Cl)c(C(=O)OC)c(Cl)c1Cl
inactive: [3] | [10] | [6] | [5]
active: [1] 14.6 µM | [2] 35.9 µM | [7] 30.8 µM

CC(C)CCCCCCOC(=O)c1ccc(C(=O)OCCCCCCC(C)C)c(C(=O)OCCCCCCC(C)C)c1
active: [7] 63.2 µM
inactive: [1] | [2] | [4] | [6] | [5]

CCOCCOCCOCCO
inactive: [1] | [2] | [6] | [9] | [5]

O=C(O)c1cccc(Oc2ccccc2)c1
active: [2] 59.8 µM
inactive: [1] | [10] | [7] | [9] | [5]

Clc1nc(Cl)c(Cl)c(Cl)c1Cl
inactive: [8] | [10] | [7] | [5]
active: [1] 20 µM | [2] 3.02 µM

C=CCCCCCCCCC(=O)O
inactive: [1] | [8] | [6] | [5]
active: [2] 69.1 µM | [7] 74.8 µM

CCCN(C1CCN(C(=O)C2CCNCC2)CC1)[C@@H]1CCc2ccc(OC)cc2C1
active: [2] 100 µM
not listed: [3] | [4] | [10]
inactive: all other assays above

CCCCCCCCO
inactive: [1] | [2] | [8] | [6] | [5]

CC(C)=CCC/C(C)=C/CO
active: [2] 63.6 µM
not listed: [3] | [8] | [9]
inactive: all other assays above

CCCCCCCCCCCCCCCO
active: [1] 14.7 µM | [7] 27.5 µM | [5] 26.9 µM
inactive: [2] | [10] | [6]
